High-throughput results deposited in PubChem by National Center for Advancing Translational Sciences (NCATS).
HCMV inh = qHTS Assay for inhibitors of the human cytomegalovirus (HCMV) | HFF cells, HCMV-luciferase reporter, 72 h; hits give low values | activity change, negative = inhibition, % at 57.5 µM | 410,000 tested, 4.5% active | AID 1259415, 2018; in the data active means activity change below about -60%; inconclusive means no clear call, values can overlap the other calls; inactive means above about -39%; further: on the % scale 0 is the no-effect control and ±100 the full control effect
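Two-dose cell screen: HFF monolayers treated with compounds and infected with luciferase-expressing HCMV at 1 PFU/cell, 72 h at 37C, then lysed for luciferase measurement.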
Pf growth 48h = Primary qHTS for delayed death inhibitors of the malarial parasite plastid, 48 hour incubation. P. falciparum luciferase growth in erythrocytes, 48 h. 310,000 tested, 5.9% active. Potency, µM (doses to about 28.7 µM), for the others: at the top dose activity change, negative = inhibition, usual class: inhibitors. AID 504832, 2011; further: potency means the concentration at half of the fitted maximal effect; on the % scale 0 is the no-effect control and ±100 the full control effect
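Parasite viability was followed by luminescence of a genomically integrated firefly luciferase. Cultures held 0.1% parasitemia at 2% hematocrit (final), incubated under 5% CO2 at 37 C.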
CHX counter = Cycloheximide Counterscreen for Small Molecule Inhibitors of Shiga Toxin; 300,000 tested, 12% active; cell reporter, cycloheximide protein synthesis inhibition counterscreen; max response, %; AID 2314, 2010; in the data active means max response mostly above about 13%, no sharp cut-off; inactive means mostly below about 14%; further: read at 38.3 µM for the half of the compounds with a filed dose; 0% is about no effect
HCV inhibitor = qHTS Assay for Inhibitors of Hepatitis C Virus (HCV); Huh7.5.1 HCVcc-Cre infection, luciferase reporter, 44 h; Potency, µM (series often up to 41.8 µM), without a hit: at the highest dose activity change, negative = inhibition, most hits filed as inhibitors; 340,000 tested, 3.4% active; AID 651820, 2012; further: potency means the concentration at half of the fitted maximal effect; on the % scale 0 is the no-effect control and ±100 the full control effect
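Cells seeded at 1,000/well and cultured 4 h, then compounds added followed by HCVcc-Cre virus (~0.5 moi). After 44 h further culture, luciferase substrate was added, plates held 15 min at room temperature, and luminescence read for 15 sec.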
Shiga toxin inh = A qHTS for Small Molecule Inhibitors of Shiga Toxin; Vero cells, Shiga toxin protein synthesis inhibition reporter; inhibition, % at 38.7 µM; 290,000 tested, 9.2% active; in the data active means inhibition mostly above about 28%, no sharp cut-off; inactive means mostly below about 43%; further: 0% is about no effect
Pf growth 96h = Primary qHTS for delayed death inhibitors of the malarial parasite plastid, 96 hour incubation | P. falciparum luciferase reporter growth, 96 h | Potency, µM (titrated, usually from 28.7 µM), without a hit: top-dose activity change, negative = inhibition, actives largely listed as inhibitors | 320,000 tested, 6.9% active | AID 504834, 2011; further: potency means the concentration at half of the fitted maximal effect; on the % scale 0 is the no-effect control and ±100 the full control effect
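Readout is luminescence from an integrated firefly luciferase in P. falciparum. Red cells, 2% hematocrit and 0.05% parasitemia final, were cultured with compound through two parasite generations (96 hours) at 37 C, 5% CO2.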
Numbers without * were called inactive; u = inconclusive; x = no result given; + = active, no number. This is a sample that favours compounds with a hit; in the whole collection about 21% have one here. Unless noted, the call rests on the fitted dose curve; in most records, active means well fitted inhibition curve with a large enough effect; inconclusive means small, poorly fitted or top-dose-only effect, or another doubt; inactive means no such curve, though single readings can be large or run the other way.

SMILES	HCMV inh	Pf growth 48h	CHX counter	HCV inhibitor	Shiga toxin inh	Pf growth 96h
O=C(c1ccc(-c2nc3ccccc3s2)s1)N1CCOCC1	-71.5*	30.0%	-2.2	u	-4.2	73.9%
Cc1cc(Cl)c(S(=O)(=O)N2CCN(c3ccc(F)cc3)CC2)cc1OCC(N)=O	-23.5	u	-3.5	10.8%	-15.5	8.2%
O=C(CSc1nc(Cc2ccccc2)nc2ccccc12)Nc1ccc2c(c1)OCCO2	u	u	-1.3	-2.0%	19.2	u
O=C(CCn1cccn1)N1CCCC(N2CCN(c3cccc(C(F)(F)F)c3)CC2)C1 (centres undefined)	-61.9*	-15.5%	1.4	-23.4%	-3.4	2.8%
COc1ccc(/C=C2\SC(=S)N(CCC(=O)N3CCOCC3)C2=O)cc1	-10.8	u	-3.0	-27.0%	7.5	u
O=C(Cc1coc2ccc3ccccc3c12)N1CCc2ccccc21	-33.1	-13.4%	-3.7	u	-9.2	8.28µM*
COC(=O)c1ccc(OCC2c3cc(OC)c(OC)cc3CCN2C(=O)C(C)C)cc1 (centres undefined)	12.3	x	x	x	x	x
COc1ccc(Cl)cc1C(=O)Nc1ccc2nc3n(c(=O)c2c1)CCCC3	u	u	-0.2	u	14.1	2.08µM*
COc1ccc(S(=O)(=O)N2CCCC(C(=O)NCc3ccco3)C2)cc1OC (centres undefined)	-27.5	-3.6%	-3.4	-6.9%	-2.1	16.8%
CN(C)c1ccccc1C(=O)c1ccccc1N(C)C	74.9	67.0%	28.4*	3.98µM*	86.4*	x
O=[N+]([O-])c1cccc(/C=C/c2ccccn2)c1	48.7	145.8%	28.7*	12.6µM*	53.9*	228.2%
Nc1nc(N2CCN(Cc3ccccc3)CC2)n[nH]1	-25.2	36.0%	2.8	5.9%	-17.4	18.4%
Cc1cc2c(cc1NS(=O)(=O)c1ccc(Br)cc1)n(C)c(=O)c(=O)n2C	11.8	x	x	x	x	x
Cc1ccc(CNC(=O)C(=O)Nc2nccs2)cc1	78.7	12.9%	-2.0	3.7%	15.8	5.7%
Cc1cccc(NC(=O)C(NS(=O)(=O)c2cccc3nsnc23)c2ccccc2)c1C (centres undefined)	-2.5	x	x	x	x	x
Cc1c(C)c2ccc(OC(C)C(=O)NC3CCN(Cc4ccccc4)CC3)cc2oc1=O (centres undefined)	46.2	u	-1.3	u	2.4	u
Cc1ccccc1NC(=S)NC(C)CCc1ccccc1 (centres undefined)	-28.6	u	-2.5	-26.0%	-3.4	13.1µM*
CCOC(=O)[C@]12CCC=C1N(Cc1ccc(Cl)cc1Cl)C(=O)[C@H](CC(=O)NCC13CC4CC(CC(C4)C1)C3)C2	26.1	x	x	x	x	x
COc1cc(C(=O)OCc2cc(=O)n3ccsc3n2)cc(OC)c1OC	-0.5	x	x	x	x	x
Cc1csc(NC(=O)NCC2CCCC(CNC(=O)Nc3nc(C)cs3)C2)n1 (centres undefined)	39.2	11.7µM*	30.4*	u	42.6*	u
CC(C)c1cc(C(=O)N2CCCC(N3CCN(c4ccc(F)cc4)CC3)C2)n(C)n1 (centres undefined)	-63.9*	u	-2.2	u	-2.6	17.3%
COc1ccc(C(=O)N/N=C/c2ccc(OC(=O)c3cccc4ccccc34)c([N+](=O)[O-])c2)cc1	-10.8	30.2%	17.0	u	16.6	9.28µM*
FC(F)(F)c1ccc(CN2CCCCCC2)cc1	-3.4	x	5.1	-9.4%	-7.7	-36.5%
CC(NC(=O)CCSc1nc(-c2ccco2)cc(C(F)(F)F)n1)c1ccccc1 (centres undefined)	u	u	-0.3	u	-8.2	u
Cc1ccc(OCCN2CCN(C(=O)CCC(=O)Nc3nnc(CC(C)C)s3)CC2)cc1	-31.4	11.7µM*	0.7	-73.2%	-5.2	0.329µM*
SMILES	HCMV inh	Pf growth 48h	CHX counter	HCV inhibitor	Shiga toxin inh	Pf growth 96h
O=C(CN1CCN(S(=O)(=O)N2CCOCC2)CC1)Nc1cc(Cl)cc(Cl)c1	-13.7	-6.5%	2.7	-4.6%	-8.5	-10.2%
C=C(C)Cn1c(SCC(=O)Nc2cccc(C)c2)nc2sc3c(c2c1=O)CCCC3	6.2	x	x	x	x	x
Cn1nnnc1SCC(=O)N1c2ccccc2Sc2ccc(Cl)cc21	-36.7	u	10.9	u	8.8	79.7%
CCc1ccc(OC(=O)c2cncc(Br)c2)cc1	-4.4	9.3%	18.2*	35.7%	21.7	u
Cc1ccc(C(=O)NCC#N)cc1	-4.0	4.1%	-0.5	16.7%	-17.6	21.1%
CC(C)Cn1c(N)c(C(=O)COC(=O)C2Cc3ccccc3CN2S(C)(=O)=O)c(=O)n(C)c1=O (centres undefined)	-27.8	11.7µM*	x	11.2µM*	x	u
CCSc1ccc([C@@H]2[C@@H]3C(=O)N(C)C(=O)[C@@H]3[C@]3(C(=O)OC)CCCCN23)cc1	-14.8	8.28µM*	x	5.4%	x	u
COc1ccc(OC)c(-c2csc(NC(=O)c3ccc(F)cc3)n2)c1	-3.4	u	13.8	u	12.0	u
CCOc1ccc(OCc2ccc(C(=O)N3CCCC3)o2)cc1	u	-6.9%	23.9*	-21.3%	54.1*	63.3%
C/C(=N\NC(=O)c1n[nH]c2c1CCC2)c1ccco1	-65.1*	126.2%	25.8*	-2.1%	26.7	119.4%
CCCNC(=O)COC(=O)/C=C/c1ccc(C)o1	-6.8	11.6%	1.8	26.7%	-1.8	30.9%
Cc1cc2c(OCC(O)CNCc3ccco3)cccc2[nH]1 (centres undefined)	-19.4	2.94µM*	1.0	2.1%	-5.5	3.29µM*
CC1(C)CC(=O)N(c2ccccc2)C1(C)O (centres undefined)	-14.1	3.4%	-4.1	8.5%	31.3	0.6%
CCOC(=O)c1ccccc1-c1cn2cc(Cl)ccc2n1	-29.6	u	14.6	-22.5%	51.7	37.5%
O=C1CC(c2ccc3c(c2)OCCO3)Oc2ccc([N+](=O)[O-])cc21 (centres undefined)	-76.6*	111.5%	45.9*	-3.8%	88.4*	447.8%
CCCCN(Cc1ccccc1)S(=O)(=O)c1ccc2c(c1)CCN2C(=O)C1CCC1	20.0	x	x	x	x	x
Cc1cccc(N2CN=C3SCC(=O)N3C2)c1	-19.9	95.5%	-0.9	3.7%	-4.9	37.6%
Nc1c(C(=O)CSc2nnc(-c3ccccc3)o2)c(=O)[nH]c(=O)n1C1CC1	-13.3	-28.0%	x	13.9%	x	u
Cc1nn(C)c2c1c(C(F)(F)F)cc(=O)n2CC(=O)NCc1ccccc1Cl	6.7	x	x	x	x	x
COc1cc(C=O)ccc1OCCCCOc1ccccc1[N+](=O)[O-]	-21.7	15.5%	14.8*	-15.5%	34.9*	1.7%
COC(=O)C1CCCCN1C(=O)c1cc(COc2cccc3cnccc23)on1 (centres undefined)	-92.0*	-1.2%	-1.9	x	-11.5	-24.7%
Cc1cc(C)n2[nH]c(=O)c(N=Nc3ccccc3)c2n1	6.6	-17.8%	10.4	10.6%	55.8	x
